# FBPA coupling cs: coupling enzyme interference in Giardia aldolase counter-screen; coupling enzyme system counterscreen, AmpLite Red fluorescence; activity change, negative = inhibition, % at 58.2 µM, hits read low; 290,000 compounds, 0.67% hits; AID 2472; in the data active = activity change below about -30%
#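 Coupling enzymes only (glyceraldehyde-3-phosphate) + compound, at 57.5 uM final, 10 min RT; add substrate/coupling/AmpLite Red mix, 20 min RT; fluorescence ex 525/em 598 nm. Actives flag coupling-system interference.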
# JMJD2E inh: JMJD2E (human) inhibition | B2RXH2 | JMJD2E catalytic domain, FDH-coupled NADH fluorescence (FDH is formaldehyde dehydrogenase) | Potency, µM (series often up to 57.1 µM), without a hit: at the highest dose activity change, negative = inhibition, hits mostly inhibitors | 230,000 compounds, 1.6% hits; active = well fitted inhibition curve with a large enough effect, not every such curve was filed as active; inconclusive = small, poorly fitted or top-dose-only effect, or another doubt; inactive = no such curve, though single readings can be large or run the other way;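 also: potency is read from the fitted curve at half-maximal effect; 0% = wells with enzyme and -100% = buffer wells without enzyme; nearly all actives have a fitted effect of over 50% in size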
# Target sequence (B2RXH2 1-337 limits assumed): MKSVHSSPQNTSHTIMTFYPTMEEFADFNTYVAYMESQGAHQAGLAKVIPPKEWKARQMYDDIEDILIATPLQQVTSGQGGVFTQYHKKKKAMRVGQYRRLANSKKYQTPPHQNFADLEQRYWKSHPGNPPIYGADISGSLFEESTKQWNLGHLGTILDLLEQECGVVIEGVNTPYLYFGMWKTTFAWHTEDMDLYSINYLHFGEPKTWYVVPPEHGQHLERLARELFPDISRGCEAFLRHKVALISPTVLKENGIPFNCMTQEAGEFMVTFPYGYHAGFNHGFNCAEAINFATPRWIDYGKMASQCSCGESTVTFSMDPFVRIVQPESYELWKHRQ
# Tau fibril FP: blocks human tau fibril formation measured by polarization; 280,000 compounds, 0.39% hits; K18 P301L tau heparin fibrillization, Alexa594 FP, 6 h; Potency, µM (series often up to 57.7 µM), inactives show at the top dose activity, negative = inhibition, actives largely listed as inhibitors; P10636; also: potency is read from the fitted curve at half-maximal effect; nearly all actives have a fitted effect of over 55% in size
# Target sequence (P10636 561-689 P618L limits assumed): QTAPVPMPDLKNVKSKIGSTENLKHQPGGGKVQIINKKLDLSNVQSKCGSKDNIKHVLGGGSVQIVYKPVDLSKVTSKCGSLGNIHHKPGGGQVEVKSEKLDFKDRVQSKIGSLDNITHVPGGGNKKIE
#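 Recombinant K18 P301L […], labeled with Alexa 594 at 0.24 uM over 15 uM unlabeled; heparin inducer 20 uM final; 37 C, 6 hr; FP endpoint.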
# Tau ThT inhib: tau fibrillization inhibition (ThT binding) | P10636 | 270,000 compounds, 2.1% hits | Potency, µM (series often up to 57.4 µM), for inactives: at the top dose activity, negative = inhibition, most hits filed as inhibitors | recombinant tau K18 P301L, heparin-induced fibrillization, ThT fluorescence; also: potency is read from the fitted curve at half-maximal effect; nearly all actives have a fitted effect of over 55% in size
#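 Heparin-induced (20 uM) aggregation of recombinant human K18 P301L tau, 15 uM unlabeled with 0.24 uM labeled, pH 7 acetate buffer, 6 hr at 37 C with compound. Fibrils quantified by 30 uM ThT fluorescence after 1 hr ambient incubation.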
# Tau fluor cs: counter-screen for tau fibril formation inhibitors; 280,000 compounds, 0.93% hits; Potency, µM (series often up to 57.7 µM), inactives show at the highest dose activity change, negative = decrease; AID 1463; tau K18 P301L (four-repeat tau fragment) Alexa594 fluorescence, heparin fibrillization; also: potency is read from the fitted curve at half-maximal effect; nearly all actives have a fitted effect of over 55% in size
#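 Human K18 P301L tau (15 uM unlabeled plus 0.24 uM Alexa 594-labeled, final) in 100 mM sodium acetate pH 7 was mixed with compound and 20 uM heparin and incubated 6 hr at 37 C.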
# Starred values were filed as active, the others as inactive; ? = inconclusive; nt = no result shown; ! = a repeat was not active; [ ] = another dose, or the depositor's remark. In the library only some 3% were active in any assay of this set; here they are far more common. Unless noted, calls follow the shape of the dose curve; as a rule, active = well fitted curve in the direction sought with a large enough effect; inconclusive = small, poorly fitted or top-dose-only effect, or another doubt; inactive = no such curve, though single readings can be large; an effect the other way counts as inactive or inconclusive. Unless noted, % is scaled to controls: 0 for no effect and ±100 for the full control effect.
SMILES,FBPA coupling cs,JMJD2E inh,Tau fibril FP,Tau ThT inhib,Tau fluor cs
CCCN1CCc2cc(O)cc3c2C1Cc1ccc(O)c(O)c1-3 (centres undefined),nt,?,35µM*,16µM*,16µM*[quencher]
CN(C)C1C(=O)C(C(N)=O)=C(O)[C@@]2(O)C(=O)C3=C(O)c4c(O)cccc4[C@](C)(O)C3C(O)C12 (some centres undefined),-7,8.9µM*,?,?,?
Cc1ccc(N2C(=O)NC(=O)/C(=C/c3cnc(-c4ccccc4)nc3)C2=O)cc1C,7,13µM*,?,16µM*,-23%
C[C@H]1OC[C@@H](C[N+](C)(C)C)O1,3,25µM*!,-12%,-14%,-13%
COc1ccc2c(c1)CCC1C2CC[C@@]2(C)C1CC[C@@H]2NCCCCCCN1C(=O)C=CC1=O (some centres undefined),nt,-1%,10%,-13%,-4%
CCCc1cc2c(n1Cc1ccco1)C(C)C1CN(C(=O)c3ccccc3)C(C)(C(=O)OC)C21 (centres undefined),-10,?,?,22µM*,-12%
COc1ccc(-c2nc3ccccc3c(=O)o2)cc1,-13,25µM*,1%,?,-15%
O=C1/C(=C\c2ccccc2)C[C@@]2(O)[C@H]3Cc4ccc(O)c5c4[C@@]2(CCN3CC2CC2)[C@H]1O5,nt,nt,-9%,-16%,0%
CN1CC[C@@]2(C)c3cc(O)ccc3N(C)C12 (some centres undefined),nt,5µM*,8.9µM*,7.1µM*,?
CC(C)CN(C(=O)CN1CC=C(c2ccccc2)CC1)c1c(N)n(CC(C)C)c(=O)[nH]c1=O,-5,28µM*,-10%,-17%,-8%
CN(C)C1C(=O)C(C(N)=O)C(=O)C2(O)C(=O)C3C(=O)c4c(O)cccc4C(C)(O)C3C(O)C12 (centres undefined),-6,nt,20µM*,4.5µM*,?
CCOC(=O)CCN(SN(C)C(=O)Oc1cccc2c1OC(C)(C)C2)C(C)C,-2,nt,nt,nt,nt
O=C1NC(=O)N(c2cccc(Cl)c2)C(=O)/C1=C\c1ccc(Sc2nc3ccccc3[nH]2)o1,5,?,?,13µM*,?
CC(=O)Nc1c2sscc-2n(C)c1=O,-1,nt,?,16µM*,-18%
COc1ccc(CN2C(=O)NC(=O)/C(=C/c3ccc([N+](=O)[O-])s3)C2=O)cc1,-4,25µM*,25µM*,7.9µM*,?
O=C(O)Cc1cccnc1C(=O)O,-68*,1.6µM*,-10%,?,-8%
CCOC(=O)c1c(C)[nH]c(C)c1S(=O)(=O)N1CCC(C(=O)N2CCN(c3ccc(Cl)cc3)CC2)CC1,nt,nt,?,-6%,-24%
CC(N)C(O)c1ccc(O)c(O)c1 (centres undefined),-4,16µM*,?,7.9µM*!,?
CCOC(=O)c1ccc(NC(=O)CSc2cc(=O)n(CC)c3ccccc23)cc1,nt,nt,?,4%,-22%
COC(=O)C1=Nc2ccccc2/C1=C\c1c(O)n(-c2ccc(OC)cc2)c(=O)[nH]c1=O,-1,18µM*,?,?,?
COc1ccc2c(c1O)-c1cc(O)cc3c1[C@@H](C2)N(C)CC3,nt,nt,0%,-16%,-18%
C[C@@H]1O[C@H](C[N+](C)(C)C)C[C@H]1O,nt,2%,2%,-1%,0%
COc1ccc(CCN)cc1O,nt,2%,0%,-7%,-4%
C=CCN1C(=O)NC(=O)/C(=C/c2cc3c4c(c2)CCCN4CCC3)C1=O,-8,20µM*,?,18µM*,-29%
COC1=C[C@H]2[C@H]3Cc4ccc(OC)c(O)c4[C@@]2(CCN3C)CC1=O,-13,?,?,-15%,-11%
SMILES,FBPA coupling cs,JMJD2E inh,Tau fibril FP,Tau ThT inhib,Tau fluor cs
c1ccc([Se]c2c(-c3ccccc3)[se]c3ccccc23)cc1,4,nt,-9%[81.3 µM],-3%[81.4 µM],-7%[81.3 µM]
O=C1NC(=O)N(Cc2ccc(F)cc2)C(=O)/C1=C\c1ccc(N2CCCC2)cc1,0,-26%,-5%,25µM*,29%
CN1Cc2c(ccc3c2OCO3)C2C(O)Cc3cc4c(cc3C21)OCO4 (centres undefined),-1,3%,4%,-1%,-3%
CC[C@H](C)[C@H](NC(=O)[C@H](CCCN=C(N)N)NC(=O)[C@H](CCCN=C(N)N)NC(=O)[C@H](CC(C)C)NC(=O)[C@H](Cc1ccccc1)NC(=O)CNC(=O)CNC(=O)[C@@H](N)Cc1ccc(O)cc1)C(=O)O,nt,nt,-6%,-6%,-9%
CCOC(=O)C1CCN(/C=C2/C(=O)NC(=O)N(c3ccc(OCC)cc3)C2=O)CC1,0,1%,?,14µM*,-19%
CN1CCC2(CC1)C(C#N)=C(N)NC(S)=C2C#N,-15,?,?,22µM*,?
CN1CCN(c2ccc([N+](=O)[O-])c(NCc3ccco3)c2)CC1,-1,-6%,5%,?,-7%
CCOC(=O)Cn1cc(C(=O)c2ccccc2F)c2ccccc21,0,3%,-5%,3%,-9%
Cc1ccc(Cl)cc1NC(=O)Cn1c(=O)oc2cc(S(=O)(=O)N3CCCCCC3)ccc21,nt,nt,?,17%,-3%
COc1ccc(C(=O)O)cc1OC,0,-7%,1%,0%,-4%
c1cc[n+]2c(c1)-c1cccc[n+]1CC2,-35*,nt,nt,nt,nt
C=C1C(=O)O[C@@H]2C[C@@H](C)[C@@H]3C=CC(=O)[C@@]3(C)[C@@H](O)[C@H]12,4,9%,4µM*,3.5µM*,8.9µM*![quencher]
COc1cc2c(c(OC)c1OC)-c1ccc(O)c(=O)cc1[C@H](N)CC2,0,7.9µM*,nt,nt,nt
CC(C)C1C(=O)N2CCCC2[C@]2(O)O[C@@](NC(=O)[C@@H]3C=C4c5cccc6[nH]cc(c56)C[C@H]4N(C)C3)(C(C)C)C(=O)N12 (some centres undefined),-34*,?,?,20µM*,?
CC(C)C[C@H]1C(=O)N2CCC[C@H]2[C@]2(O)O[C@](NC(=O)[C@@H]3C=C4c5cccc6[nH]c(Br)c(c56)CC4N(C)C3)(C(C)C)C(=O)N12 (some centres undefined),-21,?,0%,?,?
